A549 tox = A549 cytotoxicity, counter-screen for Nrf2 inhibitors | A549 ARE-Fluc cells, CellTiter-Fluor viability, 18-24 h | Potency, µM (series often up to 46 µM), inactives show at the top dose activity change, negative = cytotoxicity, hits mostly inhibitors | 390,000 compounds, 0.16% hits; note: % is set by controls: 0 for no effect and ±100 for the full control effect
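Cytotoxicity counterscreen: CellTiter-Fluor fluorescence was measured in A549 ARE_Fluc cells after 18-24 h of compound exposure in a concentration series. The subsequent BugLite luminescent read reports ARE-luciferase activity.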
TGFb SMAD3 inh = blocks TGF-b signaling; 410,000 compounds, 1.2% hits; HepG2 CAGA-GFP TGF-b/SMAD3 reporter, GFP fluorescence, 18 h; TGF-beta stimulated, 500 pg/mL final; AID 588855; Potency, µM (series often up to 46.1 µM), inactives show top-dose activity, negative = inhibition, usual class: inhibitors; note: % is set by controls: 0 for no effect and ±100 for the full control effect; nearly all actives have a fitted effect of over 65% in size
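HEPG2 CAGA-GFP reporter cells (1000/well, DMEM with 1% FBS) received compounds, then recombinant TGF-beta at 500 pg/mL final for 18 hours at 37 degrees C. Per-cell GFP summed per well was normalised to unstimulated and stimulated DMSO controls before curve fitting.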
ATXN2 expr inh = ATXN2 expression inhibition; Potency, µM (top dose mostly 57 µM), inactives show at the highest dose activity change, negative = inhibition, usual class: inhibitors; HEK-293 ATXN2-luciferase reporter, luminescence, 24 h; AID 1745845; 360,000 compounds, 0.72% hits; note: % is set by controls: 0 for no effect and ±100 for the full control effect; nearly all actives have a fitted effect of over 55% in size
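ATXN2-luciferase reporter cells (luciferase flanked by upstream and downstream ATXN2 gene portions) were treated 24 h at 37 °C with compounds at up to 57 uM. SteadyGlo luminescence gave expression; GF-AFC fluorescence gave viability.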
S2 tox = reduces viability in counter-screen for ATXN expression inhibitors | Potency, µM (titrated, usually from 56.7 µM), usual class: cytotoxic | 400,000 compounds, 0.49% hits | S2 cells (HEK-293 line with an ATXN2-luciferase reporter) viability, CellTiter-Fluor protease fluorescence, 24 h; note: nearly all actives have a fitted effect of over 40% in size
Nrf2 block = inhibitors of Nrf2 signaling; A549 ARE-Fluc reporter, luciferase luminescence, 18-24 h; Potency, µM (series often up to 46 µM), inactives show top-dose activity change, negative = inhibition, usual class: inhibitors; 360,000 compounds, 2.1% hits; AID 504444; note: % is set by controls: 0 for no effect and ±100 for the full control effect; nearly all actives have a fitted effect of over 60% in size
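A549 ARE_Fluc cells, 5000/well, 5% FBS OPTI-MEM; compounds in dose-response, 18-24 h at 37 °C/5% CO2; CellTiter-Fluor viability read (Ex 405/Em 525), then BugLite luciferase luminescence = Nrf2 activity.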
HepG2 tox = counter-screen for TGF-b inhibitors: cytotoxicity in HepG2 cells; HepG2 CAGA-GFP viability, ATP luminescence, 18 h; Potency, µM (doses to about 46.1 µM), for inactives: at the highest dose activity change, negative = cytotoxicity, most hits filed as cytotoxic; 410,000 compounds, 0.76% hits; AID 588856
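CellTiter-Glo luminescence gave cytotoxicity after 18 hours at 37 degrees C. The cells were HepG2 CAGA-GFP in 1% FBS DMEM, stimulated with 500 pg/mL TGF-beta after compound addition. %Activity was normalised to no-cell wells (complete cell-killing) and DMSO (no toxicity), and curves were fitted and classified.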
Active calls of the source: *; i = inactive; ? = inconclusive; nt = not tested or not shown; [ ] = another dose, or the depositor's remark. A selection: hits, their analogues and other compounds. The true share with any hit is near 3.8%. Calls come from the whole dose curve; as a rule, active = well fitted curve in the direction sought with a large enough effect; inconclusive = small, poorly fitted or top-dose-only effect, or another doubt; inactive = no such curve, though single readings can be large; an effect the other way counts as inactive or inconclusive. Potency is the fitted concentration of half-maximal effect.

SMILES | A549 tox | TGFb SMAD3 inh | ATXN2 expr inh | S2 tox | Nrf2 block | HepG2 tox
CC(=O)OC1CCC2(C)C(CCC3C4CC(N5CC5)C(C(C)=O)C4(C)CC(=O)C32)C1 (stereo unspecified) | 14.6µM* | -23.6% | ? | ? | 8.2% | -27.1%
CC1CCCC(NC(=O)COC(=O)c2cn(C)c3ccccc23)C1C (stereo unspecified) | -0.2% | -13.7% | -7.3% | i | 7.8% | -4.3%
O=C(CCCc1nc(-c2ccc(Cl)cc2)no1)NCC1CCCO1 (stereo unspecified) | -5.5% | -7.9% | -29.5% | i | 13µM* | -4.2%
CN1CC=C(/C=C/c2ccc(-c3ccccc3)cc2)CC1 | 0.9% | ? | nt | ? | 5.7% | 11.2µM*
Cc1ccccc1Cn1cccc(C(=O)Nc2cc(Cl)ccc2C#N)c1=O | 13.2% | -26.3% | 8.8% | i | nt | -24.5%
CCOc1cc(CNCCc2c[nH]c3ccccc23)cc(Cl)c1OC | ? | 15.8µM* | ? | ? | ? | -94.1%
Cc1ccc(NCc2cccn2-c2nnc(N3CCC(C(=O)NCc4ccc(OC(C)C)cc4)CC3)s2)cc1 | -14.7% | nt | nt | nt | 25.9µM* | -22.3%
O=c1[nH]c2ccccc2n1C1CCN(C(CCc2ccccc2)c2nnnn2C2CCCCC2)CC1 (stereo unspecified) | nt | ? | 14.1µM* | nt | nt | -6.9%
CCCCC[C@@H](O)C1C(=O)OC(C)[C@H](O)/C=C/C=C/C=C/C=C/C=C(\C)C(O)C(O)C(O)C[C@H](O)C[C@H](O)C[C@H](O)C[C@H](O)C[C@@H]1O (stereo partly specified) | nt | nt | nt | i | nt | nt
COc1ccc(C(=O)NCCn2cc(SCc3ccc(C(F)(F)F)cc3)c3ccccc32)cc1OC | -20.0% | 7.08µM* | -24.1% | i | 18.4µM* | -16.1%
COc1ccc(OCC(=O)N2CCN(Cc3nc4cc([N+](=O)[O-])ccc4n3C)CC2)cc1 | -19.9% | -15.7% | -28.9% | i | 23.1µM* | -19.2%
CC(/C=C(\C)Nc1ccccc1)=Nc1ccccc1 | 1.5% | -17.0% | -5.0% | i | 6.2% | -9.0%
CC1([N+](=O)[O-])COP(=O)(NC2CC2)OC1 (stereo unspecified) | 10.8% | 7.3% | -17.7% | i | -3.8% | 10.6%
O=C(NCCc1ccccc1)[C@@H]1CC=C[C@@H]2CCN(Cc3ccc(Cl)c(Cl)c3)C(=O)[C@@H]21 | -23.8% | ? | -7.1% | nt | ? | -18.3%
COc1cc(CC(C)N)cc2c1OCO2 (stereo unspecified) | nt | nt | -11.1%[116 µM] | i | nt | nt
Cc1cc(NC(=O)CCl)nn1C | -17.8% | -3.6% | -1.1% | i | ? | -24.4%
O=C(NCC1=C(c2cccc3ccccc23)C[C@@H]2CC[C@H]1N2Cc1ccco1)c1ccc([N+](=O)[O-])cc1 | nt | ? | ? | 14.1µM* | nt | -40.6%
CC(C)CNc1c2c(nc3ccccc13)CCC2 | -1.5% | -21.0% | ? | i | -16.1% | -12.6%
COC1C(O)C(C)OC(OC2C(Oc3cccc4c(O)c5c(=O)oc6ccc(C)c7c(=O)oc(c34)c5c67)OC(C)C(O)C2O)C1O (stereo unspecified) | -16.6% | 2.9% | 10µM* | i | ? | 6.1%
COP(=O)(OC)OC=C(Cl)Cl | nt | nt | 8.1% | i | nt | nt
Cc1ccccc1-n1c(/C=C/c2ccc(N(C)C)cc2)nc2ccccc2c1=O | ? | 273.2% | nt | nt | ? | -8.0%
CC(C)(C)c1ccc(CSc2cnn(C(C)(C)C)c(=O)c2Cl)cc1 | -9.6% | -21.9% | nt | i | 0.146µM* | -14.3%
Cc1nnc(NC(=O)c2cccn(Cc3ccccc3F)c2=O)s1 | -1.3% | -1.4% | 9.3% | i | nt | -3.5%
CCOC(=O)[C@]12Cc3cc(C)ccc3[C@H]1N(C1CCCCC1)C(=O)c1ccccc12 | nt | nt | 4.47µM* | 3.55µM* | nt | nt
CC(CNC(=O)c1ccc(CSc2nc3ccncc3n2Cc2ccc(F)cc2)cc1)c1ccccc1 (stereo unspecified) | -9.0% | ? | -25.6% | ? | 23.1µM* | -23.2%
SMILES | A549 tox | TGFb SMAD3 inh | ATXN2 expr inh | S2 tox | Nrf2 block | HepG2 tox
C=CCO[C@@H](Cn1ccnc1)c1ccc(Cl)cc1Cl | nt | nt | nt | i | nt | nt
COc1cc2c(cc1OC)C13CCN4CC5=CCOC(CC(=O)O)C(C5CC41)C3N2 (stereo unspecified) | -8.1% | -8.4% | 0.0% | i | -2.9% | -19.5%
C/C(CC(c1ccccc1)c1c(O)c2ccccc2oc1=O)=N\Nc1ccc([N+](=O)[O-])cc1[N+](=O)[O-] (stereo unspecified) | ? | ? | -37.7% | ? | 23.1µM* | -10.8%
COc1ccc(Nc2c(-c3cc(Br)ccc3O)nc3ncccn23)cc1OC | -18.4% | 32.2% | -3.3% | ? | ? | 4.7%
COc1ccc(-c2cc(-c3ccccc3)[n+](C)c(-c3ccccc3)c2)cc1 | ? | ? | 8.91µM* | i | ? | -12.8%
CSc1cccc(NC(=O)C2CCN(C(=O)c3cnn(-c4ccccc4)c3-n3cccc3)CC2)c1 | -22.2% | ? | ? | ? | 23.1µM* | -20.3%
CN(N=O)c1cc(O)ccc1O | ? | ? | nt | nt | -5.8% | -92.7%
COc1ccc(/C=N\N=C(N)N)cc1 | -7.3% | 4.4% | -26.8% | ? | -9.5% | -26.3%
CCOC(=O)[C@]12Cc3cc(OC)ccc3[C@H]1N(CC(=O)OC)C(=O)c1ccccc12 | nt | nt | 14.5% | ? | nt | nt
O=C1C(=O)c2ccccc2-c2ccccc21 | ? | 1.12µM* | 2.51µM* | 2.82µM* | 18.4µM* | 1.26µM*
COC(=O)C1CN(C#N)N(c2ccc(Cl)cc2)C12c1ccccc1-c1ccccc12 (stereo unspecified) | ? | 5.01µM* | 3.98µM* | 3.98µM* | 18.4µM* | 3.55µM*
CCOc1ccc(CCNC(=O)c2cnc3sc(N4CCCC4)nn3c2=O)cc1 | -14.9% | ? | nt | nt | 11.6µM* | -8.3%
Cc1c(C=C2C(=O)N(C)C(=S)N(C)C2=O)c2ccccc2n1CC(=O)NCC1CCCO1 (stereo unspecified) | -13.3% | 0.0% | -13.8% | i | 7.8% | 1.5%
